Laboratory results from PubChem BioAssay (NCI).
About 79,000 compounds went through this panel and 15% of them were active in at least one assay; those are over-represented in the sample as a whole. Cut-off read from the data, not from the text of the source: active = growth inhibition above about 70%; inactive = the rest.

Assays:
[1] = NCI Yeast Anticancer Drug Screen. Data for the rad50 strain (AID 155);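 note: 0% = growth of vehicle-only cultures of the same strain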; conditions: S. cerevisiae rad50 strain growth inhibition; at 50.0 µM; stronger effect = higher value
Outline: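 Inhibition values express reduced yeast growth in compound-treated cultures relative to vehicle-treated controls.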

[2] = NCI Yeast Anticancer Drug Screen. Data for the mec2-1 strain (AID 157); conditions: S. cerevisiae mec2-1 strain, at 50.0 µM, stronger effect = higher value
Outline: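 Yeast mec2-1 mutant treated with compound. Readout: growth inhibition vs vehicle controls.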

[3] = NCI Yeast Anticancer Drug Screen. Data for the sgs1 mgt1 strain (AID 161);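 note: 0% = growth of cultures given vehicle only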; conditions: S. cerevisiae sgs1 mgt1 strain, at 50.0 µM, stronger effect = higher value
Outline: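 Read-out: growth inhibition vs vehicle controls. Cells: mutant yeast strain deficient in DNA damage repair.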

[4] = NCI Yeast Anticancer Drug Screen. Data for the cln2 rad14 strain (AID 165);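 note: 0% = growth equal to vehicle treated cultures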; conditions: S. cerevisiae cln2 rad14 strain, at 50.0 µM, stronger effect = higher value
Outline: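 cln2 rad14 yeast strain; compound exposure; growth inhibition read vs vehicle controls.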

[5] = NCI Yeast Anticancer Drug Screen. Data for the bub3 strain (AID 167); conditions: S. cerevisiae bub3 mutant strain, at 50.0 µM, stronger effect = higher value
Outline: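 Steps: expose the mutant yeast strain to compound; grow alongside vehicle-treated cultures; measure growth; express inhibition against the vehicle cultures.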

[6] = NCI Yeast Anticancer Drug Screen. Data for the mlh1 rad18 strain (AID 175); conditions: S. cerevisiae mlh1 rad18 strain growth inhibition; at 50.0 µM; stronger effect = higher value
Outline: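 Yeast w/ defined DNA-repair lesions; compound exposure; growth vs vehicle controls → % inhibition.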

Measured: growth inhibition

COC(=O)[C@@H]1[C@H](OC(C)=O)CCC2[C@@]3(C[C@@H](c4ccoc4)O[C@@H]3OC)[C@H](C)CC[C@]21C(=O)OC (stereo not given in full)
inactive: [1] -12.4% | [2] -5.1% | [3] -39% | [4] -8.7% | [5] -36.9% | [6] -37.5%

CC1(C)C(=O)CC[C@]2(C)[C@H]3C(=O)C=C4[C@H]5C[C@@](C)(C(=O)O)CC[C@]5(C)CC[C@@]4(C)[C@]3(C)CC[C@@H]12
inactive: [1] -4.8% | [2] -5.95% | [3] -3.85% | [4] -16.1% | [5] 0.15% | [6] -0.95%

Cc1cc(S(=O)(=O)/N=C(/NN)Nc2ccc(Cl)cc2)c(S)cc1Cl
inactive: [1] 22.6% | [2] 8.15% | [3] 19.9% | [4] 3.8% | [5] 27.5% | [6] 29.9%

S=c1[nH]nc(-c2ccccc2)n1/N=C\c1ccc(-c2ccc(Cl)cc2)o1
inactive: [1] 6.4% | [2] -21.5% | [3] -0.7% | [4] 14.8% | [5] -2.35% | [6] 5.5%

ClCCCCCc1c2nc(c(CCCCCCl)c3ccc([nH]3)c(CCCCCCl)c3ccc([nH]3)c(CCCCCCl)c3nc1C=C3)C=C2
inactive: [1] -14.2% | [2] -19.1% | [3] -20.6% | [4] 3.75% | [5] 4.9% | [6] -47.4%

COc1ccc2nc3cc(Cl)ccc3c(Nc3ccc(C(O)CCN(C)C)cc3)c2c1 (stereo not given)
inactive: [1] 39.8% | [2] -2.1% | [3] 25.4% | [4] 24.4% | [5] -2.1% | [6] 5.3%

O=C(c1ccccc1)N(Cc1ccccc1)Cc1ccccc1
inactive: [1] 1% | [2] 35.1% | [3] 26.4% | [4] -34.2% | [5] 41% | [6] 28.2%

c1cncc(Cc2nc3ccccc3[nH]2)c1
inactive: [1] -26.9% | [2] -2.5% | [3] -22.9% | [4] -11.7% | [5] -5.1% | [6] -34%

Cc1ccc(/C=N/NC(N)=O)cc1
inactive: [1] 25.6% | [2] 15.8% | [3] 12.3% | [4] 10.4% | [5] 17.2% | [6] -3.85%

NCCNCc1ccncc1
inactive: [1] -38% | [2] -41.5% | [3] -58.5% | [4] -11.3% | [5] -47.2% | [6] -27.2%

COC(=O)c1cc(=O)[nH]c2c1c(=O)[nH]c(=O)n2C
inactive: [1] 5.7% | [2] 9% | [3] -4.7% | [4] -39.2% | [5] 7.1% | [6] 21.4%

COC(=O)CCSSCCC(=O)OC
inactive: [1] 2.15% | [2] -13.1% | [3] -1.6% | [4] -6.15% | [5] -21.4% | [6] 24.9%

CCCCS(=O)(=O)N1CCCC1
inactive: [1] 4.15% | [2] -10.3% | [3] 1.9% | [4] -28.2% | [5] -5% | [6] -5.85%

CCC1SCC(=O)N1c1nncs1 (stereo not given)
inactive: [1] 4.75% | [2] 18.9% | [3] 4.55% | [4] -8.6% | [5] 2.75% | [6] 2.95%

O=C1OC(c2ccccc2)(c2ccc(Cl)cc2)CC1/C=C(\c1ccccc1)c1ccc(Cl)cc1 (stereo not given)
inactive: [1] -2% | [2] 6.65% | [3] 6.6% | [4] -10.4% | [5] -7.4% | [6] 3.65%

N=C(N)SCC(O)c1ccccc1 (stereo not given)
inactive: [1] 6.35% | [2] -11.4% | [3] -13.6% | [4] -42.4% | [5] -3.1% | [6] -19.5%

CN(C)c1ccc(C=C(C(=O)O)C(=O)O)cc1
inactive: [1] -5.2% | [2] 15.3% | [3] -8.1% | [4] 19.4% | [5] 15.7% | [6] 15.5%

Cc1ccc2nnc(C)n2c1
inactive: [1] 10.7% | [2] 1.95% | [3] 1.85% | [4] 19.2% | [5] 24.9% | [6] -4.4%

Cc1nc(-c2nc(C(=O)NCCC[S+](C)C)cs2)cs1
inactive: [1] -11.5% | [2] -7.85% | [3] -5.4% | [4] 3.4% | [5] -2.35% | [6] -0.2%

Cc1csc2nc(-c3cccs3)nn12
inactive: [1] 0.75% | [2] -15.4% | [3] 7.4% | [4] -1.55% | [5] -7.15% | [6] -9.1%
